Source: the OligoGym collection

Each sequence was assayed against NOTCH4 (assay: pooled miR-30 sensor sort-seq; sequence = guide strand). Conditions: shRNA.
Further: reference of the scale not given here.

Sequence	sensor-assay potency score (higher = more potent)
TTGGCTGAACAGAAGTCCCGAA	-0.0674
TTGGTGAGCGACGTCCGCCGGC	-0.551
TTTCTGGTCCTTACATATCTGC	-1.07
TTGGGACTGACAAGCATCGAGT	-0.743

What follows are sequences tested against NOX3 in the same assay as above. Conditions: shRNA.

Sequence	sensor-assay potency score (higher = more potent)
TTGAGGTAGCTCTCGTTAGGGG	-0.746
TAATTATTCTTTCACATGCATA	-1.3
TAATAGAAATGAACACCTCTGG	-0.368
TAGAAATGAACACCTCTGGGGT	-0.411
TACCAGAACAACTCATAGGAGG	-0.91
TAGCGGTCTCTACAGAAGGTGA	-1.67
TAAAGCTATGTGAAGAGCCTGA	0.784
TAAAATTCAGGCACAGTGCGGA	-0.0572
TTGCATTAACAGCTATCCCATA	-1.07
TTGAACCCAAAATAACTCGTGT	-0.176
TAGATTTCAGAAGAGCAGCGAA	-0.277

What follows are sequences tested against NOXA1 in the same assay as above. Conditions: shRNA.

Sequence	sensor-assay potency score (higher = more potent)
TCCTGGTAGGCAGTCGACGTGC	-1.54
TCACACAGGACGTCCACCGTGT	0.181
TTGGGGAAGATGCCGATGCGGC	-1.12
TCTGCAGCGACTCCTCCTCGGG	-1.51
TTGGTCCAGGGCTGAGTCCAGG	-1.7
TTGTGTAGCACCTCCCAGGCTT	-0.348
ACATTGTGTAGCACCTCCCAGG	-1.3
TGGCATCATGGTTCGCTCCTGG	-0.558
TGGTAGGCAGTCGACGTGCAGC	-1.86
TCTGTCTCTGCATCGAGGGGGC	-0.532
TAACTGAGTTGCCCAAGCTGGG	-1.24
TTAGGGACCTGGCATCATGGTT	-1.05

These sequences were tested against NPBWR1 in the same assay as above. Conditions: shRNA.

Sequence	sensor-assay potency score (higher = more potent)
AACTGGTACAGCCACCGCCAGC	-1.89
TTGTACTGGTCGATAGCCACGA	-0.0597
TAGAGGACACAGATGGTGGACA	-0.757
TCGATAGCCACGATGAGCTTGC	0.0042
TGTTGTACTGGTCGATAGCCAC	-0.835
TGATGAAGTAGGAGATAGCGAT	-0.908
TTGGAGCAGCTCAGCGCCGGGT	-1.46
TTGGTGACGGTCTTCATGCGGG	-0.52
TAGAGGAAGGGGTTGAGGCAGC	0.0364
TTGATGGGCAGCACCAGCGTGA	-0.969
TCACCGCGTAGACAACTGGTAC	-1.33
TGTACTGGTCGATAGCCACGAT	-0.544
